Active and inactive are the calls of the source.
What was measured:
[1] = system: PRMT1 (protein arginine N-methyltransferase 1); experiment: small molecules binding arginine methyltransferase PRMT1 – biochemical, small-molecule microarray, 635 nm fluorescence, primary screen (AID 1088); settings: higher = more signal;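 also: binding of Prmt1 protein to compounds spotted on small-molecule microarray slides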
[2] = growth effects on S. cerevisiae YJM789 – YJM789 clinical isolate, OD600, 24 h, basal, primary screen (AID 1089); settings: higher = more signal, called active from +8 up or from −8 down;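 also: growth of clinical yeast isolate S. cerevisiae YJM 789 seeded 1000 cells per well; test concentration not given here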
[3] = S. pombe growth modifiers, basal conditions – strain 972, OD600, 24 h, no modulator, primary screen (AID 1090);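 also: basal condition with compound alone and no growth modifier present; test concentration not given here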; settings: S. pombe 972 growth, higher = more signal, called active from +8 up or from −8 down
[4] = budding yeast growth modifiers under rapamycin – strain BY4716, OD600, 96 h, primary screen (AID 1091); also: test concentration not given here; settings: S. cerevisiae BY4716 + rapamycin, higher = more signal, called active from +8 up or from −8 down
[5] = biological target: Torsin-1A-interacting protein 2 (Homo sapiens) (UniProt Q8NFQ8); experiment: small molecules binding lysate-expressed LULL1 – cell lysate, human LULL1 lysate, 635/667 nm fluorescence, primary screen (AID 1092); settings: small-molecule microarray, hLULL1 lysate binding, 635 nm fluorescence; higher = more signal;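 also: probe is lysate of COS7 cells overexpressing human LULL1; score merges per-feature 667 nm fluorescence with signal-to-noise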
Chain of Torsin-1A-interacting protein 2 (Homo sapiens) (Q8NFQ8 whole entry, looked up): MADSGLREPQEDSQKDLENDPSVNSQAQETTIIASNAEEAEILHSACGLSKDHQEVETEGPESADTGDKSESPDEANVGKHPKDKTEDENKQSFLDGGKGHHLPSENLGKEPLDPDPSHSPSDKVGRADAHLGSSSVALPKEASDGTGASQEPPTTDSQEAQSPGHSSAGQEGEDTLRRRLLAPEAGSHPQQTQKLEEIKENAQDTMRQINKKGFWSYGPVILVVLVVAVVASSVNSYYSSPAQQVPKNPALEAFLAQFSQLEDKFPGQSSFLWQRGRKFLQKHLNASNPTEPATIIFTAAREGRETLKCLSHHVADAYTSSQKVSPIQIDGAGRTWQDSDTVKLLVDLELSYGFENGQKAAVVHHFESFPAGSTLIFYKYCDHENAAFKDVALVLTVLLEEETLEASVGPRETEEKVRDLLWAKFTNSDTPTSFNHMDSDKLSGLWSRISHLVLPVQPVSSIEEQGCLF

[6] = optical density change of DRC41 E. coli – strain DRC41, OD650, 24 h, E. coli filamentation project, primary screen (AID 1093);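 also: MC1000 strain lacking acrAB efflux and sulA so SOS filamentation is blocked; test concentration not given here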; settings: E. coli DRC41 growth, higher = more signal, called active from +8 up or from −8 down
[7] = probe aLefty2 binding to arrayed compounds – biochemical, biotinylated probe, 635/667 nm fluorescence, primary screen (AID 1094); settings: small-molecule microarray, higher = more signal;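 also: score merges spot fluorescence near 667 nm with spot signal-to-noise ratio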
[8] = system: Noggin (protein binding on small-molecule microarray); experiment: small molecules binding Noggin protein – biochemical, 635/667 nm fluorescence, primary screen (AID 1095); settings: 635 nm fluorescence, higher = more signal;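 also: score merges 667 nm feature fluorescence with signal to noise over triplicate slides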
[9] = biological target: Neurogenic locus notch homolog protein 3 (Homo sapiens) (UniProt Q9UM47); experiment: small molecules binding NOTCH3 protein – biochemical, 635/667 nm fluorescence, primary screen (AID 1096); settings: small-molecule microarray, 635 nm fluorescence, higher = more signal
Chain of Neurogenic locus notch homolog protein 3 (Homo sapiens) (Q9UM47 whole entry, looked up): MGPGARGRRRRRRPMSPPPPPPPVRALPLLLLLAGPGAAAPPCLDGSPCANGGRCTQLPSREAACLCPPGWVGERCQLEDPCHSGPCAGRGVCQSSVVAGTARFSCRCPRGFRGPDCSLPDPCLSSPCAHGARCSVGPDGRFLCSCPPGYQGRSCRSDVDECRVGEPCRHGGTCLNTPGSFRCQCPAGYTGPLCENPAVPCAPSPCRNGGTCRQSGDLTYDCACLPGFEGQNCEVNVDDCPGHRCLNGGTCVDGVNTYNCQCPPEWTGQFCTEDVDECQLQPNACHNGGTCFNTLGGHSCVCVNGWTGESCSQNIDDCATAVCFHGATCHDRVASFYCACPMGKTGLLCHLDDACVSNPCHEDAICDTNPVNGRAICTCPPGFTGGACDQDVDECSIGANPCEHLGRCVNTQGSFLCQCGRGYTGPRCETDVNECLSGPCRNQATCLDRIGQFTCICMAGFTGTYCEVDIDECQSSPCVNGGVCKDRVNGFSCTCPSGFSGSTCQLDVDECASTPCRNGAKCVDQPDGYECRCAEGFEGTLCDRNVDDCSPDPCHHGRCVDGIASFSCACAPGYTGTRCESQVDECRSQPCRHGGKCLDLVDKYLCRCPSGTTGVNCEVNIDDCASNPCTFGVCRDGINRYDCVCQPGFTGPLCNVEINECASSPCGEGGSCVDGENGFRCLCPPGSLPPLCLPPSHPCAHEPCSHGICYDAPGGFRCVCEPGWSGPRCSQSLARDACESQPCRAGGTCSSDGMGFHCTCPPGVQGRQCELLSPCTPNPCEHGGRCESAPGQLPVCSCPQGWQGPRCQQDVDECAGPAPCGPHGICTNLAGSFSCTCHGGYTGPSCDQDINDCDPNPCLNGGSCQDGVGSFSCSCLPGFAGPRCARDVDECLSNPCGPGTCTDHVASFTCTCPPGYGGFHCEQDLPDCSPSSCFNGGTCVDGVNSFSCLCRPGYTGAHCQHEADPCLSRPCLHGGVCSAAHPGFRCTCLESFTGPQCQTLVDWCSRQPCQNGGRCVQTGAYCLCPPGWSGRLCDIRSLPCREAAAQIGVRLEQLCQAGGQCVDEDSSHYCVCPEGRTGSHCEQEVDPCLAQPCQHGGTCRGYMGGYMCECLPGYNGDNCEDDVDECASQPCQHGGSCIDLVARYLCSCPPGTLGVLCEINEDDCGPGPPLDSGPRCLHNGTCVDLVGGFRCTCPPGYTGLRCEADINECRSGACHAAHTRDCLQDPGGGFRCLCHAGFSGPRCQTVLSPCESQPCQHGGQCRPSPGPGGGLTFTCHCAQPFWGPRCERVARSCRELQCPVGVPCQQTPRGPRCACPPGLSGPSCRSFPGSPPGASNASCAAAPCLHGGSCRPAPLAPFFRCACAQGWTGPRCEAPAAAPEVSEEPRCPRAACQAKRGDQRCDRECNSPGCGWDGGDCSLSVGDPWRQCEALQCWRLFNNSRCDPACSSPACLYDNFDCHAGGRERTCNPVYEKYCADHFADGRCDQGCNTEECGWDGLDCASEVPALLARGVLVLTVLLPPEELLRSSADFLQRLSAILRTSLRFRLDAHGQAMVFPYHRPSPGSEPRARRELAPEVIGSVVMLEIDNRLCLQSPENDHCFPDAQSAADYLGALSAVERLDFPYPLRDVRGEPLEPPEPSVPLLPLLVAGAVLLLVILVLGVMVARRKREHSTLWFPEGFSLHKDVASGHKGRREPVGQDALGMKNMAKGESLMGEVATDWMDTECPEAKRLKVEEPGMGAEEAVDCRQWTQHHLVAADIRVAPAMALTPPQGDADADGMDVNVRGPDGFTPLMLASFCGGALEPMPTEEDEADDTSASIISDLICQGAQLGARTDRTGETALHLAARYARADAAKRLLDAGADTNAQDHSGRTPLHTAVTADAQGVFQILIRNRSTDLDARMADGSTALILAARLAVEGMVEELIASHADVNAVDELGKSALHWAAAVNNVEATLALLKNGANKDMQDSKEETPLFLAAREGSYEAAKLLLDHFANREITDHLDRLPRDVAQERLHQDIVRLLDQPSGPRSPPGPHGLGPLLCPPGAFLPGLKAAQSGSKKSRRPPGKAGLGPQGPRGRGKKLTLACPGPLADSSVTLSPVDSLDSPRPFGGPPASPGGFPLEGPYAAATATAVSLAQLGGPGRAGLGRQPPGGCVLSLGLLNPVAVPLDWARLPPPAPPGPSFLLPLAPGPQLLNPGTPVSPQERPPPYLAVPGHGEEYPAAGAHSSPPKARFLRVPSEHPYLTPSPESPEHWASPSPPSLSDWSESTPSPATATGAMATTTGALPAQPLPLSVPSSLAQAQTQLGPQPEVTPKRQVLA

[10] = probe aEGFR binding to arrayed compounds – biochemical, biotinylated probe, 635/667 nm fluorescence, primary screen (AID 1097); settings: small-molecule microarray, higher = more signal;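 also: probe is a biotinylated anti-EGFR antibody binding compounds printed on slides; score combines fluorescence near 667 nm and signal to noise of each spot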
[11] = system: Plasmodium falciparum Sir2 (PF13_0152, Sir2A); experiment: Plasmodium falciparum Sir2A binding compounds – biochemical, small-molecule microarray, 635 nm fluorescence, primary screen (AID 1098); settings: fluorescence 635 nm, higher = more signal;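 also: score merges spot fluorescence intensity with its signal-to-noise ratio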
[12] = probe aDKK1 binding to arrayed compounds – biochemical, biotinylated probe, 635/667 nm fluorescence, primary screen (AID 1099); settings: small-molecule microarray, higher = more signal;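 also: score merges 667nm spot fluorescence with signal to noise across triplicate slides; reference of the scale not given here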
[13] = probe aCHRDL2 binding to arrayed compounds – biochemical, biotinylated probe, 635/667 nm fluorescence, primary screen (AID 1100); settings: small-molecule microarray, higher = more signal
[14] = change in splice reporter luminescence, either direction, cell-based, HEK293, spliceosome inhibition project, primary screen (AID 1101); settings: HEK293 splicing luciferase reporter, 24 h, higher = more signal, called active from +8 up or from −8 down;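 also: HEK293 cells carrying a splicing-competent luciferase reporter gene; test concentration not given here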
[15] = biological target: Fibroblast growth factor 10 (Homo sapiens) (UniProt O15520); experiment: compounds binding fibroblast growth factor 10 – biochemical, small-molecule microarray, 635 nm fluorescence, primary screen (AID 1102); settings: FGF10 binding, fluorescence 635 nm, higher = more signal
Chain of Fibroblast growth factor 10 (Homo sapiens) (O15520 whole entry, looked up): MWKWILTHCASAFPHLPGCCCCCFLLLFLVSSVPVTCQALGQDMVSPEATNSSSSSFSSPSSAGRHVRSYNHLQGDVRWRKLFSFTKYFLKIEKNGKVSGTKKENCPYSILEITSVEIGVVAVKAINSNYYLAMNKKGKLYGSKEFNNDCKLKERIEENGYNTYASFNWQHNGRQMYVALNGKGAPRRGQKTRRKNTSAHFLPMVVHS

[16] = system: glycogen synthase kinase-3 (GSK3A per assay name; protocol says GSK3B); experiment: compounds binding glycogen synthase kinase-3 – biochemical, small-molecule microarray, 635 nm fluorescence, GSK3A, primary screen (AID 1103); settings: fluorescence 635 nm, higher = more signal; also: the record names both GSK3A and GSK3B
[17] = biological target: Epidermal growth factor receptor (Homo sapiens) (UniProt P00533); experiment: compounds binding epidermal growth factor receptor – biochemical, small-molecule microarray, 635 nm fluorescence, primary screen (AID 1104); settings: EGFR binding, higher = more signal;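 also: score merges 667 nm emission intensity with spot signal to noise over triplicate slides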
Chain of Epidermal growth factor receptor (Homo sapiens) (P00533 whole entry, looked up): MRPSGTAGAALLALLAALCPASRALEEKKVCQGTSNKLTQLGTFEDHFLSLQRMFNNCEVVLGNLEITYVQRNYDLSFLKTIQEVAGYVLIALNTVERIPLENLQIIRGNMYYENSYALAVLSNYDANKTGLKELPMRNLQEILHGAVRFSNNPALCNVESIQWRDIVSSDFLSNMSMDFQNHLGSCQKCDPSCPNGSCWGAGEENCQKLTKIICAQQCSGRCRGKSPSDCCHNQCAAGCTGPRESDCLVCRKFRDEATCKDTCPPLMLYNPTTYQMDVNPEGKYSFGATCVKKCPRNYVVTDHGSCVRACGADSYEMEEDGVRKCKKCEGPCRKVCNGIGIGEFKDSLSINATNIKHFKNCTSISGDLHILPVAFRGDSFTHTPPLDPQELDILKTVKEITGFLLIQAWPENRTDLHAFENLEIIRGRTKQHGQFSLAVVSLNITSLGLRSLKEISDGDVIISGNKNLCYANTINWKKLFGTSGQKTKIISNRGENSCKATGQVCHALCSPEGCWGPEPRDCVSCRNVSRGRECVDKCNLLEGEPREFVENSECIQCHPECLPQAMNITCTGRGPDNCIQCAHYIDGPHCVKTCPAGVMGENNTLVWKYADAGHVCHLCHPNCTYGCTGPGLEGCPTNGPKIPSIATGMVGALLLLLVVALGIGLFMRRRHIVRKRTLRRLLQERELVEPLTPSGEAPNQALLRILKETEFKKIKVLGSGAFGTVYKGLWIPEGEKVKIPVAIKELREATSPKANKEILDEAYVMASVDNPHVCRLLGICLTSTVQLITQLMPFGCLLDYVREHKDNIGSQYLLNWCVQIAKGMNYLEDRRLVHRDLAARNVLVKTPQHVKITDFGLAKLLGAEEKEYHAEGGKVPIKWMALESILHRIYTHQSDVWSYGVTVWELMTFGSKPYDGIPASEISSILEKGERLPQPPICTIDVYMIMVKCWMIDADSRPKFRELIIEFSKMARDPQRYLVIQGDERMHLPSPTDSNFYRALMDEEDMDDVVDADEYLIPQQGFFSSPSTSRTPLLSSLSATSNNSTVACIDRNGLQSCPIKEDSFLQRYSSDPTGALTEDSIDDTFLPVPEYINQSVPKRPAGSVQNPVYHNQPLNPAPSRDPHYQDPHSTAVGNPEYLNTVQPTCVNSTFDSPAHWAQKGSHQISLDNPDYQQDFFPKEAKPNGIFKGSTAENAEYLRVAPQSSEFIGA

[18] = biological target: Follistatin-related protein 3 (Homo sapiens) (UniProt O95633); experiment: compounds binding follistatin-related protein 3 – biochemical, small-molecule microarray, 635 nm fluorescence, primary screen (AID 1105); settings: FSTL3 binding, higher = more signal;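 also: score merges emission near 667 nm and signal to noise per printed spot across three slides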
Chain of Follistatin-related protein 3 (Homo sapiens) (O95633 whole entry, looked up): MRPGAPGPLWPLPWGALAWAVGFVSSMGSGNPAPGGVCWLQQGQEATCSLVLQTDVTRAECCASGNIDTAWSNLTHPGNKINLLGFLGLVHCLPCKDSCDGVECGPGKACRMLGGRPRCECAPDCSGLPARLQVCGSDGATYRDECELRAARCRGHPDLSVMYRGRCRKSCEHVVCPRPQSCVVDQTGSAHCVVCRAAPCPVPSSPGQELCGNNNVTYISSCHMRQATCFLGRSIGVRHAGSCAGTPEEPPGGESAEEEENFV

[19] = biological target: Dickkopf-related protein 1 (Homo sapiens) (UniProt O94907); experiment: small molecules binding DKK1 protein – biochemical, small-molecule microarray, 635 nm fluorescence scan, primary screen (AID 1106); settings: higher = more signal;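 also: score merges emission near 667 nm with signal to noise over three replicate slides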
Chain of Dickkopf-related protein 1 (Homo sapiens) (O94907 whole entry, looked up): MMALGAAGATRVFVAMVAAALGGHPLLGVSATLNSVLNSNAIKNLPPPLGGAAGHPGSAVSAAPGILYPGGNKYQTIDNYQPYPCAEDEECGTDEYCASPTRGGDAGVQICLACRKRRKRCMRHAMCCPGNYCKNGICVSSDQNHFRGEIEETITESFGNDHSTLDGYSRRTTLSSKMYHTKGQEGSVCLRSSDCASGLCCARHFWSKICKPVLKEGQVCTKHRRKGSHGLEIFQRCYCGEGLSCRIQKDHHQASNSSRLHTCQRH

[20] = system: Inhibin beta A chain (activin A); experiment: small molecules binding activin A – biochemical, small-molecule microarray, 635 nm fluorescence scan, primary screen (AID 1107); settings: INHBA, higher = more signal;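 also: mouse activin A protein probed at 4.33 µg/mL on printed slides; score merges bound-protein fluorescence near 667 nm with spot signal-to-noise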

SMILES: CS(=O)(=O)CCOC(=O)C1=CC(CCCO)=CC(c2ccc(CN3CCCC3)cc2)N(Cc2sc3ccccc3c2Cl)C=C1C(=O)OCCS(C)(=O)=O (stereo not given)
- composite z-score [1]: 1.54
- z-score [2]: -0.381 (inactive)
- z-score [3]: -5.83 (inactive)
- z-score [4]: -1.41 (inactive)
- composite z-score [5]: 2.06
- z-score [6]: -0.853 (inactive)
- composite z-score [7]: 0.27
- composite z-score [8]: 0.563
- composite z-score [9]: 1.04
- composite z-score [10]: 0.447
- composite z-score [11]: 1.37
- composite z-score [12]: 0.518
- composite z-score [13]: -0.0725
- z-score [14]: 0.576 (inactive)
- composite z-score [15]: 1.34
- composite z-score [16]: 1.33
- composite z-score [17]: 0.558
- composite z-score [18]: 1
- composite z-score [19]: 0.858
- composite z-score [20]: 1.34

SMILES: C=CCN1Cc2ccccc2[C@@H]2OC(c3ccc(OCCCO)cc3)=N[C@]2(CC=C)C1=O
- composite z-score [1]: 1.57
- z-score [2]: -0.98 (inactive)
- z-score [3]: -2.8 (inactive)
- z-score [4]: -0.926 (inactive)
- composite z-score [5]: 3.15
- z-score [6]: 0.924 (inactive)
- composite z-score [7]: 0.188
- composite z-score [8]: 1.84
- composite z-score [9]: 1.03
- composite z-score [10]: 0.434
- composite z-score [11]: 1.5
- composite z-score [12]: 2.15
- composite z-score [13]: 1.07
- z-score [14]: -1.25 (inactive)
- composite z-score [15]: 0.862
- composite z-score [16]: 1.22
- composite z-score [17]: 0.724
- composite z-score [18]: 1.48
- composite z-score [19]: 1.33
- composite z-score [20]: 1.68

SMILES: COC(=O)[C@@]1(Cc2ccc(OC)cc2)[C@H]2c3cc(C(=O)N(C)C)n(Cc4ccc(C)o4)c3C[C@H]2CN1C(=O)c1ccccc1
- composite z-score [1]: 0.549
- z-score [2]: -0.529 (inactive)
- z-score [3]: 0.805 (inactive)
- z-score [4]: 0.0527 (inactive)
- composite z-score [5]: 3.6
- z-score [6]: 0.527 (inactive)
- composite z-score [7]: 0.347
- composite z-score [8]: -0.263
- composite z-score [9]: 0.916
- composite z-score [10]: 0.229
- composite z-score [11]: 1.34
- composite z-score [12]: 0.766
- composite z-score [13]: 0.923
- z-score [14]: 4.83 (inactive)
- composite z-score [15]: 0.251
- composite z-score [16]: 1.18
- composite z-score [17]: -0.102
- composite z-score [18]: 0.514
- composite z-score [19]: -0.716
- composite z-score [20]: 0.861

SMILES: N#Cc1ccc(NN2C(C(O)c3ccc(Br)cc3)C=CC3C(=O)N(c4ccccc4)C(=O)C32)cc1 (stereo not given)
- composite z-score [1]: 0.751
- z-score [2]: -1.16 (inactive)
- z-score [3]: -0.605 (inactive)
- z-score [4]: 0.297 (inactive)
- composite z-score [5]: 2.99
- z-score [6]: -1 (inactive)
- composite z-score [7]: 0.145
- composite z-score [8]: -0.146
- composite z-score [9]: 1.01
- composite z-score [10]: 0.233
- composite z-score [11]: 1.17
- composite z-score [12]: 0.96
- composite z-score [13]: 0.905
- z-score [14]: -0.699 (inactive)
- composite z-score [15]: 0.65
- composite z-score [16]: 0.648
- composite z-score [17]: 0.297
- composite z-score [18]: 0.743
- composite z-score [19]: 0.316
- composite z-score [20]: -0.374

SMILES: C[N+](C)(C)CCCC[C@@H]1NC(=O)[C@@H]2C[C@H](C(=O)NCCCCCCN)[C@H](c3cccc(OCCO)c3)N2C1=O
- composite z-score [1]: 1.45
- z-score [2]: -0.344 (inactive)
- z-score [3]: -4.23 (inactive)
- z-score [4]: -0.244 (inactive)
- composite z-score [5]: 2.44
- z-score [6]: 0.0037 (inactive)
- composite z-score [7]: 1.26
- composite z-score [8]: 0.47
- composite z-score [9]: 0.748
- composite z-score [10]: 0.617
- composite z-score [11]: 1.16
- composite z-score [12]: 1.85
- composite z-score [13]: 1.14
- z-score [14]: -0.111 (inactive)
- composite z-score [15]: 0.766
- composite z-score [16]: 1.29
- composite z-score [17]: 0.132
- composite z-score [18]: 0.776
- composite z-score [19]: 0.695
- composite z-score [20]: 1.4

SMILES: C=CCNC(=O)[C@@H]1[C@H]2C(=O)O[C@H](c3ccccc3)[C@H](c3ccccc3)N2[C@H](c2ccccc2OCCO)[C@@]12C(=O)N(C(=O)OCCOC)c1ccc(C#CC3(O)CCCCCC3)cc12
- composite z-score [1]: 1.56
- z-score [2]: 0.0171 (inactive)
- z-score [3]: -0.0365 (inactive)
- z-score [4]: 5.23 (inactive)
- composite z-score [5]: 2.86
- z-score [6]: 1.41 (inactive)
- composite z-score [7]: -0.0146
- composite z-score [8]: 1.02
- composite z-score [9]: 1.1
- composite z-score [10]: -0.0177
- composite z-score [11]: 1.17
- composite z-score [12]: 0.0347
- composite z-score [13]: 0.31
- z-score [14]: -0.692 (inactive)
- composite z-score [15]: 0.87
- composite z-score [16]: 1.3
- composite z-score [17]: 0.598
- composite z-score [18]: 1.36
- composite z-score [19]: 0.579
- composite z-score [20]: 1.13

SMILES: CCCN1C(=O)[C@@]2(Cc3ccccc31)N=C(c1ccc(OCCCO)cc1)O[C@H]2c1ccccc1
- composite z-score [1]: 1.46
- z-score [2]: -0.306 (inactive)
- z-score [3]: -7.39 (inactive)
- z-score [4]: 0.99 (inactive)
- composite z-score [5]: 2.58
- z-score [6]: -0.0139 (inactive)
- composite z-score [7]: 0.235
- composite z-score [8]: 0.643
- composite z-score [9]: 0.355
- composite z-score [10]: 0.0192
- composite z-score [11]: 1.48
- composite z-score [12]: 0.402
- composite z-score [13]: 0.949
- z-score [14]: -1.46 (inactive)
- composite z-score [15]: 0.988
- composite z-score [16]: 1.23
- composite z-score [17]: -0.286
- composite z-score [18]: 0.191
- composite z-score [19]: 0.335
- composite z-score [20]: 0.873

SMILES: O=C1[C@H]2C=C(I)[C@H](C[C@@H]2OCCOCCO)[C@@]12CO2
- composite z-score [1]: 0.582
- z-score [2]: 0.0387 (inactive)
- z-score [3]: -0.342 (inactive)
- z-score [4]: -0.155 (inactive)
- composite z-score [5]: 0.6
- z-score [6]: -0.935 (inactive)
- composite z-score [7]: -0.239
- composite z-score [8]: 0.513
- composite z-score [9]: 0.733
- composite z-score [10]: -0.027
- composite z-score [11]: 0.558
- composite z-score [12]: -0.261
- composite z-score [13]: -0.751
- z-score [14]: -0.0672 (inactive)
- composite z-score [15]: 0.954
- composite z-score [16]: 0.671
- composite z-score [17]: 0.83
- composite z-score [18]: 1.12
- composite z-score [19]: 0.459
- composite z-score [20]: 0.555

SMILES: CC1=C2[C@@H](CCc3ccccc3)OB(O)C[C@@H]2[C@@H]2C(=O)N(Cc3ccccc3)C(=O)[C@@H]2C1
- composite z-score [1]: 0.433
- z-score [2]: -0.763 (inactive)
- z-score [3]: -2.47 (inactive)
- z-score [4]: -0.993 (inactive)
- composite z-score [5]: 1.24
- z-score [6]: -0.116 (inactive)
- composite z-score [7]: -0.116
- composite z-score [8]: 0.694
- composite z-score [9]: 0.57
- composite z-score [10]: -0.0381
- composite z-score [11]: 0.294
- composite z-score [12]: -0.155
- composite z-score [13]: -0.395
- z-score [14]: 0.81 (inactive)
- composite z-score [15]: 0.631
- composite z-score [16]: 0.717
- composite z-score [17]: 0.427
- composite z-score [18]: 0.746
- composite z-score [19]: 0.405
- composite z-score [20]: 0.654

SMILES: C=C(/C(=C/C[C@H](OC(C)=O)c1ccc(CO)o1)c1cnc2ccccc2c1)C(C)C
- composite z-score [1]: 1.54
- z-score [2]: -0.816 (inactive)
- z-score [3]: -1.13 (inactive)
- z-score [4]: 0.171 (inactive)
- composite z-score [5]: 2.64
- z-score [6]: 0.243 (inactive)
- composite z-score [7]: -0.044
- composite z-score [8]: 1.6
- composite z-score [9]: 1.02
- composite z-score [10]: -0.0172
- composite z-score [11]: 1.1
- composite z-score [12]: -0.151
- composite z-score [13]: -0.483
- z-score [14]: 0.652 (inactive)
- composite z-score [15]: 1.44
- composite z-score [16]: 1.21
- composite z-score [17]: 0.845
- composite z-score [18]: 1.58
- composite z-score [19]: 0.643
- composite z-score [20]: 1.52

— PubChem BioAssay
